Assay outcomes (PubChem)
CYP2C9 inh: blockers of cytochrome P450 2C9 activity – biochemical, luminescence, ADME assay, primary screen. P11712. CYP2C9 Supersomes, luciferin-H conversion. inhibition, % at 5 µM. 96,000 compounds, 20% hits. AID 777, 2007;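 active means blocking of liver enzyme CYP2C9 beyond about 50% at 5 µM, limit read from the data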
Target sequence (P11712 whole entry, looked up): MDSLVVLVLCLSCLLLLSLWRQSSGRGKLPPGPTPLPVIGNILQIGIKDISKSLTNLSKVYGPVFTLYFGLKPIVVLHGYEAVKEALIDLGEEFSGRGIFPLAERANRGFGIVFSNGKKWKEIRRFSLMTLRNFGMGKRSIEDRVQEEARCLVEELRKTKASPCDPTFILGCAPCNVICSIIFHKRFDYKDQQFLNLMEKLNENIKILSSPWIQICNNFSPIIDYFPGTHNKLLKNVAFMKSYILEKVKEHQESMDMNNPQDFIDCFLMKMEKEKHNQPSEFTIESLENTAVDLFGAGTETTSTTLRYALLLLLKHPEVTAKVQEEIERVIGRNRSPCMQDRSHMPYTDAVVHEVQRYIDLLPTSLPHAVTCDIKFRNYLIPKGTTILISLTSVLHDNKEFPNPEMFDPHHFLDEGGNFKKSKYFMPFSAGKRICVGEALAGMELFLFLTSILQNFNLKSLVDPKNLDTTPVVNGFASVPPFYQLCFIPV
CYP2C19 inhib: blockers of cytochrome P450 2C19 activity – biochemical, luminescence, ADME assay, primary screen. AID 778, 2007. 96,000 compounds, 21% hits. CYP2C19 Supersomes, luciferin-H EGE luminescence, 30 min. inhibition, % at 5 µM. P33261;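 active means CYP2C19 inhibition above a set limit at 5 µM in the primary screen, cut at about 50% in these data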;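 further: plate controls were negative control wells for no effect and 2.5 mM tranylcypromine positive control for full effect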
CYP2C9 act: human CYP2C9 activators, primary screen, biochemical, luminescence; Cytochrome P450 2C9 (Homo sapiens), P11712; recombinant CYP2C9, luciferin-H conversion; stronger effect = higher value; factor 1 = untreated enzyme, 0 = blocked; activation factor at 5 µM; 96,000 compounds, 1.4% hits; AID 1024, 2008;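 active means activation factor of 2 or more for CYP2C9 at a 5 µM dose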;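 further: 0 = sulfaphenazole-blocked wells and 1 = vehicle-only wells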
PostGolgi ctrl: growth inhibition of yeast control strain, primary screen, counter-screen for post-Golgi transport modulator project. efflux-deficient yeast background strain, growth absorbance A615, 16 h. inhibition, % at 10 µM. 98,000 compounds, 5% hits
PostGolgi yeast: phenotypic screen on post-Golgi transport, primary screen; post-Golgi transport phenotypic cell assay; inhibition, % at 10 µM; 98,000 compounds, 0.9% hits; AID 739, 2007;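 further: yeast cells grown in 1536-well plates; yeast grown about 18 h at 30C before absorbance read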
CYP2C19 activ: human CYP2C19 activators, primary screen, biochemical, luminescence. Cytochrome P450 2C19 (Homo sapiens), P33261. recombinant CYP2C19, luciferin-H EGE luminescence; stronger effect = higher value; 0 = fully inhibited enzyme, 1 = untreated enzyme. activation factor at 5 µM. 96,000 tested, under 10 active. AID 1025, 2008;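 active means activation factor of at least 2 at 5 µM in the primary screen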;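 further: 0 = wells with 2.5 mM tranylcypromine and 1 = vehicle-only wells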
* = called active by the depositor. This is a sample that favours compounds with a hit; in the whole collection about 32% have one here. Unless noted, no stated cut-off is given here; in the data, active means inhibition above about 30%; inactive means the rest.

How did Cc1nn(-c2ccccc2)c(C)c1/C=N/N1CCN(c2ccccc2)CC1 do in these assays?
CYP2C9 inh: 8.9; CYP2C19 inhib: 10.4; CYP2C9 act: 0.9; PostGolgi ctrl: 3.2; PostGolgi yeast: 5.2; CYP2C19 activ: 0.9

What do the screens show for `O=C(Cc1cccs1)Nc1nc2c(ccc3ccccc32)s1`?
CYP2C9 inh: 63.7*; CYP2C19 inhib: 40.8; CYP2C9 act: 0.4; PostGolgi ctrl: -9.4; PostGolgi yeast: -3.1; CYP2C19 activ: 0.6

Results for O=C(N1CCN(c2cccc(Cl)c2)CC1)C1(S(=O)(=O)c2ccc(Cl)cc2)CC1 ?
CYP2C9 inh: 22.4; CYP2C19 inhib: 56.7*; CYP2C9 act: 0.8; PostGolgi ctrl: 89.9*; PostGolgi yeast: 80.3*; CYP2C19 activ: 0.4

What do the screens show for `O=C(c1ccco1)N1CCN(S(=O)(=O)c2cccc3nsnc23)CC1`?
CYP2C9 inh: 32.5; CYP2C19 inhib: 74.9*; CYP2C9 act: 0.7; PostGolgi ctrl: 19.4; PostGolgi yeast: -0.9; CYP2C19 activ: 0.3

What do the screens show for `Nc1nnc(SCC(=O)c2ccc3ccccc3c2)s1`?
CYP2C9 inh: 37.5; CYP2C19 inhib: 77.7*; CYP2C9 act: 0.6; PostGolgi ctrl: 26.5; PostGolgi yeast: -4.0; CYP2C19 activ: 0.2

How did O=C(c1ccc(CS(=O)(=O)c2ccc(Br)cc2)o1)N1CCCC1 do in these assays?
CYP2C9 inh: 30.9; CYP2C19 inhib: 26.1; CYP2C9 act: 0.7; PostGolgi ctrl: 6.2; PostGolgi yeast: 8.6; CYP2C19 activ: 0.7

Results for Cc1cc(C)c(S(=O)(=O)N2CCCCC2)cc1N(C)S(=O)(=O)c1ccc(Cl)cc1 ?
CYP2C9 inh: 70.7*; CYP2C19 inhib: 37.6; CYP2C9 act: 0.3; PostGolgi ctrl: 21.6; PostGolgi yeast: 5.5; CYP2C19 activ: 0.6

What do the screens show for `CCOC(=O)c1sc(NC(=O)C2CC2)nc1C`?
CYP2C9 inh: 61.2*; CYP2C19 inhib: 63.1*; CYP2C9 act: 0.4; PostGolgi ctrl: 3.4; PostGolgi yeast: -1.1; CYP2C19 activ: 0.4

Results for O=C(Nc1ccc2nc(-c3ccccc3)[nH]c2c1)c1ccco1 ?
CYP2C9 inh: 57.7*; CYP2C19 inhib: 60.8*; CYP2C9 act: 0.4; PostGolgi ctrl: -5.1; PostGolgi yeast: 4.3; CYP2C19 activ: 0.4

How did Cn1c(=O)n(C)c2cc(NS(C)(=O)=O)ccc21 do in these assays?
CYP2C9 inh: 10.1; CYP2C19 inhib: 3.8; CYP2C9 act: 0.9; PostGolgi ctrl: -12.4; PostGolgi yeast: 0.8; CYP2C19 activ: 1

What do the screens show for `Cn1nnnc1SCc1nnc(-c2ccc(F)cc2)o1`?
CYP2C9 inh: -25.4; CYP2C19 inhib: -16.4; CYP2C9 act: 1.3; PostGolgi ctrl: 9.5; PostGolgi yeast: 0.0; CYP2C19 activ: 1.2

What do the screens show for `CN(C)C(=O)N1CCC(C(=O)NCc2ccc3c(c2)OCO3)CC1`?
CYP2C9 inh: 2.4; CYP2C19 inhib: 8.9; CYP2C9 act: 1; PostGolgi ctrl: 0.3; PostGolgi yeast: -2.6; CYP2C19 activ: 0.9

How did CCOc1ccccc1C(=O)NCC(=O)OCC(=O)N1C(C)CCCC1C (centres undefined) do in these assays?
PostGolgi ctrl: 8.4; PostGolgi yeast: -6.5

How did c1ccc(CCN2CCN(c3ncnc4c3cnn4-c3ccccc3)CC2)cc1 do in these assays?
CYP2C9 inh: 77.6*; CYP2C19 inhib: 78.7*; CYP2C9 act: 0.2; PostGolgi ctrl: 12.3; PostGolgi yeast: -2.6; CYP2C19 activ: 0.2

Results for COc1ccc(NC(C)=O)cc1NC(C)C(=O)Nc1ccc(F)c(F)c1F (centres undefined) ?
CYP2C9 inh: 46.6; CYP2C19 inhib: 70.4*; CYP2C9 act: 0.5; PostGolgi ctrl: -6.1; PostGolgi yeast: -0.3; CYP2C19 activ: 0.3

What do the screens show for `O=C(Nc1ccccc1)c1ccccc1NC(=O)C1CCCCC1`?
CYP2C9 inh: 34.4; CYP2C19 inhib: 19.7; CYP2C9 act: 0.7; PostGolgi ctrl: 12.4; PostGolgi yeast: 11.3; CYP2C19 activ: 0.8

What do the screens show for `COc1ccc(CCNC(=O)c2cc(C(C)C)on2)cc1OC`?
CYP2C9 inh: 6.2; CYP2C19 inhib: 35.4; CYP2C9 act: 0.9; PostGolgi ctrl: -3.0; PostGolgi yeast: -0.2; CYP2C19 activ: 0.6

What do the screens show for `COCCCNC(=O)COc1ccc(Cl)c(C)c1`?
CYP2C9 inh: -6.0; CYP2C19 inhib: 83.7*; CYP2C9 act: 1.1; PostGolgi ctrl: 5.8; PostGolgi yeast: -3.7; CYP2C19 activ: 0.2

What do the screens show for `COc1ccc(OCc2nc3ccccc3[nH]2)cc1`?
CYP2C9 inh: 24.4; CYP2C19 inhib: 49.0; CYP2C9 act: 0.8; PostGolgi ctrl: 7.6; PostGolgi yeast: -7.3; CYP2C19 activ: 0.5

Results for COC(=O)c1c(NC(=O)CN2CCN(c3ccccc3)CC2)c2c(C)cccc2n1C ?
CYP2C9 inh: 27.3; CYP2C19 inhib: 33.8; CYP2C9 act: 0.7; PostGolgi ctrl: 9.9; PostGolgi yeast: 4.7; CYP2C19 activ: 0.7

What do the screens show for `CN1C(=O)N(C)C2C1NC(=O)N2C` (centres undefined)?
CYP2C9 inh: -13.1; CYP2C19 inhib: -11.9; CYP2C9 act: 1.1; PostGolgi ctrl: 0.1; PostGolgi yeast: 1.5; CYP2C19 activ: 1.1

What do the screens show for `COC(=O)c1c(NC(=O)CSc2nnc(-c3ccco3)n2Cc2ccccc2)sc(C)c1C`?
CYP2C9 inh: 61.8*; CYP2C19 inhib: 18.4; CYP2C9 act: 0.4; PostGolgi ctrl: 8.6; PostGolgi yeast: -10.4; CYP2C19 activ: 0.8

Results for Cc1cc(-c2cc(-c3ccc(Cl)cc3)nc(N)c2C#N)co1 ?
CYP2C9 inh: 69.0*; CYP2C19 inhib: 83.0*; CYP2C9 act: 0.3; PostGolgi ctrl: 5.2; PostGolgi yeast: -14.1; CYP2C19 activ: 0.2

How did CSc1nc(NC(C)=O)nc(C)c1Cl do in these assays?
CYP2C9 inh: 3.5; CYP2C19 inhib: -3.9; CYP2C9 act: 1; PostGolgi ctrl: 1.6; PostGolgi yeast: -2.8; CYP2C19 activ: 1

How did Cc1cc(C)cc(-n2ccnc2SCC(=O)Nc2ccc3c(c2)OCCO3)c1 do in these assays?
CYP2C9 inh: 42.4; CYP2C19 inhib: 22.7; CYP2C9 act: 0.6; PostGolgi ctrl: 3.4; PostGolgi yeast: -7.7; CYP2C19 activ: 0.8

Results for O=C(COc1ccccc1Cl)Nc1cc(Cl)ccc1Oc1ccccc1 ?
CYP2C9 inh: 11.0; CYP2C19 inhib: -2.3; CYP2C9 act: 0.9; PostGolgi ctrl: 1.2; PostGolgi yeast: 16.6; CYP2C19 activ: 1

Results for Cc1ccc(/C(O)=C2\C(=O)C(=O)N(c3cc(C)on3)C2c2cccc(Cl)c2)cc1 (centres undefined) ?
CYP2C9 inh: 39.4; CYP2C19 inhib: 7.9; CYP2C9 act: 0.6; PostGolgi ctrl: 1.9; PostGolgi yeast: -0.9; CYP2C19 activ: 0.9

How did Cn1nc(C(=O)N2CCc3ccccc3C2)c2ccccc2c1=O do in these assays?
CYP2C9 inh: 53.8*; CYP2C19 inhib: 58.4*; CYP2C9 act: 0.5; PostGolgi ctrl: 9.0; PostGolgi yeast: -13.7; CYP2C19 activ: 0.4
